# Most compounds without a hit are left out; they make up all but 1.6% or so of the library.
# VCAM1 TNFa inh = reduces TNF alpha induced VCAM1 expression in HUVEC. HUVEC TNFa-induced VCAM-1 immunofluorescence, high-content imaging. inhibition, % at 2 µM. 95,000 compounds, 0.48% hits;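 active = inhibition above the batch mean plus 3 SD, with images confirmed as a hit by eye, cut at about 37% in these data; inconclusive = inhibition above that limit but hit not confirmed in images; inactive = inhibition not above that limit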;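 also: 0% = TNF-stimulated DMSO wells and 100% = unstimulated control wells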
# IL1B NFkB pot = enhances IL-1B driven NFkB nuclear translocation. HUVEC IL-1B NFkB p65 nuclear translocation imaging. activation, % at 2 µM. 94,000 compounds, 0.3% hits;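 active = activation above 40%, about the mean plus 3 SD, also judged a hit on visual image review; inconclusive = activation above 40% but not a hit on visual review; inactive = activation not above 40% and no visual hit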;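 also: percent activation is computed from the nuclear over cytoplasmic p65 intensity ratio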
# NFkB transloc inh = blocks IL-1B driven NFkB nuclear translocation in HUVEC cells; AID 796; HUVEC IL-1B NFkB p65 nuclear translocation imaging; 94,000 compounds, 0.43% hits; inhibition, % at 2 µM;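 active = inhibition above about 30% together with a positive call from visual inspection of the well image, limit read from the data; inconclusive = inhibition above a set limit but visual check negative; inactive = inhibition not above a set limit, visual check negative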;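 also: nuclear over cytoplasmic p65 intensity ratio measured by imaging; 0% = IL-1B stimulated DMSO wells and 100% = unstimulated DMSO wells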
# TNFa cytotox = HUVEC cytotoxicity counter-screen, TNF alpha stimulated | HUVEC TNFalpha-stimulated, Hoechst cell count, imaging | cell count reduction, % at 2 µM | 93,000 compounds, 0.17% hits;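 active = cell count reduction exceeding the screen mean by over 5 SD, scaled to untreated wells per plate, cut at about 78% in these data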;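 also: cells counted after 24 h of TNF alpha exposure following the 1 h pretreatment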
# HUVEC tox IL1B = HUVEC cytotoxicity counter-screen, IL-1B stimulated; HUVEC cell count loss, Hoechst imaging; cell count reduction, % at 2 µM; 94,000 compounds, 0.41% hits; AID 845;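 active = cell count reduction more than 3 SD above the screen-wide mean, cut at about 70% in these data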;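 also: normalized per plate to untreated control cells as the no-loss baseline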
# E-sel TNF inh = blocks E-selectin expression induced by TNF alpha. HUVEC TNFa-induced E-selectin immunofluorescence, high content. inhibition, % at 2 µM. 120,000 compounds, 0.71% hits. AID 1246;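 active = inhibition above the batch mean plus 3 SD, and confirmed as a hit on visual image review, cut at about 43% in these data; inconclusive = passes the inhibition cutoff but fails visual image review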;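 also: 0% = TNF-stimulated DMSO wells and 100% = unstimulated control wells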
# * marks the source's active call; other numbers are inactive results; ? = inconclusive; · = no result given.
SMILES,VCAM1 TNFa inh,IL1B NFkB pot,NFkB transloc inh,TNFa cytotox,HUVEC tox IL1B,E-sel TNF inh
O=C(CN1CCc2[nH]c3ccccc3c2C1)N1CCCCC1,26,·,·,-30,·,·
Cc1cc(Cl)c(S(=O)(=O)N2CCSCC2)cc1OCC(N)=O,9,1,-1,2,75*,18
O=C(NCNC(=O)c1ccccc1)c1ccccc1,11,11,-11,-11,81*,8
Clc1ccc(CSc2ncccn2)cc1,4,4,-4,-4,6,-6
Cc1ccc(S(=O)(=O)N2CCN(C(=O)C3COc4ccccc4O3)CC2)cc1C (centres undefined),6,32,-32,-10,-11,79*
CC(=O)N1CC(=O)N(Cc2ccccc2)/C(=C/c2ccccc2)C1=O,·,·,·,·,·,8
CC(C)(C)c1ccc(CN2C3=NCCCN3c3ccccc32)cc1,6,-21,21,-17,75*,-4
O=C(CC1N=C(Cc2ccccc2)NNC1=O)N/N=C/c1ccc([N+](=O)[O-])cc1 (centres undefined),·,·,·,·,·,-31
O=C(NCc1ccco1)c1ccc(CS(=O)(=O)Cc2ccc(Cl)cc2)o1,93*,-11,11,79*,14,·
CCOC(=O)c1c(C)[nH]c(C2=NNC(=Nc3cccc(Cl)c3)SC2)c1C,·,·,·,·,·,1
N#CCOC(=O)/C=C/c1ccc2c(c1)OCO2,·,·,·,·,·,0
Cc1cc(C)n(-c2nc3ccccc3[nH]c2=O)n1,-16,3,-3,-19,87*,-17
COc1ccc(C(=O)/C=C/c2ccc(F)cc2)c(OC(=O)c2ccc([N+](=O)[O-])cc2)c1,-10,-9,9,-7,22,70*
COC(=O)c1sccc1NC(=O)c1ccc(C)s1,30,15,-15,-16,-26,-41
Cc1ccc(C)c(N2CCN(C(=O)CC3Sc4ccccc4NC3=O)CC2)c1 (centres undefined),-3,-5,5,-18,79*,37
CC(C)CCNC(=O)c1nnc(Cc2ccc(Cl)cc2)o1,-3,6,-6,-2,-2,70*
CC(C)CC(=O)CN1C(=O)C2(OCCO2)c2ccccc21,14,12,-12,-8,77*,-43
Cc1cc(OC(=O)c2ccc(S(=O)(=O)N3CCOCC3)cc2)c([N+](=O)[O-])c(=O)[nH]1,·,·,·,·,·,-9
CCC(Sc1nc2c(c(=O)n1CC)SC(C)C2)C(=O)OC (centres undefined),-18,16,-16,10,2,65*
Cc1ccc(-n2c(=O)c3ccccc3n(CC(=O)C(C)(C)C)c2=O)cc1,·,·,·,·,·,33
COC(=O)CCC(=O)Nc1nc(-c2ccccc2)cs1,-2,22,-22,-7,14,62*
CCNc1nc(NC(C)CC)nc(ON=C(C)C)n1 (centres undefined),·,·,·,·,·,2
COc1ccc(S(=O)(=O)Cc2ccc(C(=O)NC3CCCC3)o2)cc1,4,15,-15,-12,-39,·
CSc1ncccc1C(=O)OCC(=O)c1cccs1,·,·,·,·,·,8
Cc1ccc(S(=O)(=O)Nc2ccc(NC(=O)Nc3ccc(F)cc3F)cc2)cc1,·,·,·,·,·,82*
SMILES,VCAM1 TNFa inh,IL1B NFkB pot,NFkB transloc inh,TNFa cytotox,HUVEC tox IL1B,E-sel TNF inh
O=C(Oc1ccc2ccc(=O)oc2c1)N1CCOCC1,90*,22,-22,79*,-7,·
Cc1ccc(C(=O)NCC2CCCO2)cc1N1CCCC1=O (centres undefined),-33,5,-5,-59,12,66*
COc1ccccc1N1C(=O)c2ccccc2NC1c1ccncc1 (centres undefined),-12,4,-4,-35,-34,-17
O=C(c1cccs1)N1CCN(S(=O)(=O)c2ccccc2)CC1,16,-10,10,-40,22,12
O=C(Nc1ccc(Cl)cc1)c1cc2nc(-c3ccco3)cc(C(F)(F)F)n2n1,6,11,-11,-27,-8,78*
O=C(c1ccc(COCC(F)(F)F)o1)N1CCCCCC1,-14,2,-2,-22,18,74*
C=CCn1c(SCC(=O)NCCOC)nnc1-c1cc2c(s1)CCC(CC)C2 (centres undefined),·,·,·,·,·,0
CCCCc1c(O)nc(SCC(=O)Nc2ccc3c(c2)CCC3)[nH]c1=O,·,·,·,·,·,60*
FC(F)(F)c1ccccc1C1C2=C(Nc3ncnn31)c1ccccc1CCC2 (centres undefined),8,32,-32,1,-1,-18
COc1cc2c(cc1OC)C(Nc1ccccc1)=NC(C)(C)C2,·,·,·,·,·,1
CCOC(=O)/C(=C\c1ccccc1)C(=O)c1cc(C(C)=O)c(Nc2ccccc2)s1,-68,·,·,-13,·,0
